High-throughput results as filed in PubChem.
SW480 rerep: A quantitative high throughput screen for small molecules that induce DNA re-replication in SW480 colon adenocarcinoma cells | Potency, µM (top dose mostly 46.1 µM), most hits filed as activators | SW480 DNA re-replication, Hoechst DNA content imaging, 48 h | 340,000 tested, 1.8% active; further: nearly all actives have a fitted effect of over 55% in size
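Quantitative HTS format with DMSO vehicle controls; 48 hr drug incubation at 37 C, then 40 min Hoechst staining and scanning imager measurement at 405 nm excitation.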
KB-V1 cytotox: qHTS assay for MDR1-selective chemotherapeutics: Primary screen using the drug-selected MDR subline cells KB-V1. KB-V1 MDR cells viability, CellTiter-Glo, 72 h. Potency, µM (doses to about 46.1 µM), most hits filed as cytotoxic. 400,000 tested, 3.4% active. AID 1347076, 2019; further: nearly all actives have a fitted effect of over 60% in size
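qHTS viability screen in drug-selected KB-V1 MDR cells: 72 h compound treatment at 37 degrees C, ATP luminescence end point.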
ELG1 repair inh: qHTS screen for small molecules that inhibit ELG1-dependent DNA repair in human embryonic kidney (HEK293T) cells expressing luciferase-tagged ELG1; Potency, µM (top dose mostly 46.1 µM), usual class: inhibitors; 330,000 tested, 2.3% active; HEK293T ELG1-luciferase reporter, luminescence, 16 h; DNA damage induced by 5-fluorouridine; further: nearly all actives have a fitted effect of over 55% in size
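In this reporter screen, reduction of luminescence relative to DMSO vehicle indicated activity. Compounds and 5-fluorouridine were added together to 2,000 cells per well, incubated for 16 hr at 37 °C, then developed with ONE-Glo.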
KB-3-1 cytotox: qHTS assay for MDR1-selective chemotherapeutics: Primary screen using the parental adenocarcinoma cell KB-3-1 | 400,000 tested, 1.4% active | KB-3-1 viability, CellTiter-Glo ATP luminescence, 72 h | Potency, µM (highest dose often 46.1 µM), most hits filed as cytotoxic; further: nearly all actives have a fitted effect of over 60% in size
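Cytotoxicity in the drug-sensitive parental line KB-3-1 was scored as loss of CellTiter-Glo luminescence following 72 h incubation with compound. Values come from curve fitting of normalized concentration-response data.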
MCF10A rereplic: A quantitative high throughput screen for small molecules that induce DNA re-replication in MCF 10a normal breast cells; Potency, µM (highest dose often 46.1 µM), most hits filed as activators; 350,000 tested, 2.9% active; MCF 10A DNA re-replication, Hoechst nuclear intensity, 48 h; further: nearly all actives have a fitted effect of over 50% in size
Large screens that a line does not name were inactive; ! = not active in a repeat. Only some compounds are listed: those with a hit (about 8.1% of all), similar ones and a draw of the others. The call rests on the fitted dose curve; in most records, active means well fitted curve in the direction sought with a large enough effect; inconclusive means small, poorly fitted or top-dose-only effect, or another doubt; inactive means no such curve, though single readings can be large; an effect the other way counts as inactive or inconclusive.

CCC(=O)N1CCN(c2ccccc2NC(=O)c2ccc(-c3cccc([N+](=O)[O-])c3)o2)CC1	ELG1 repair inh 9.2µM
CN=C1SC(CC(=O)Nc2ccc(F)cc2F)C(=O)N1/N=C/c1ccc(OC(F)F)c(OC)c1 (stereo not given)	ELG1 repair inh inconclusive, MCF10A rereplic 4.6µM
COc1cc(S(=O)(=O)N2CCCC3(CCCCC3)C2)ccc1-n1cnnn1	KB-V1 cytotox 20.6µM, ELG1 repair inh inconclusive
Cc1cc(C)c(NC(=O)Cn2c(=O)n(CCC(=O)N3CCc4ccccc4C3)c(=O)c3ccccc32)c(C)c1	KB-V1 cytotox inconclusive (no result: SW480 rerep, ELG1 repair inh, MCF10A rereplic)
CC(=O)c1ccc(S(=O)(=O)Nc2c(C)nn(C)c2C)cc1	none
O=C(Cc1ccccc1F)Nc1ccc(SC(F)F)cc1	ELG1 repair inh inconclusive
Oc1ccccc1C1=NC(c2ccccc2)NC(c2ccccc2)C1 (stereo not given)	none (no result: SW480 rerep, ELG1 repair inh, MCF10A rereplic)
C=CCC[C@H](Cc1ccc(F)cc1)C(=O)OC[C@@H](Cc1c[nH]c2ccccc12)NC(=O)[C@@H](CC=C)CC(=O)N[C@@H](CO)Cc1ccccc1	SW480 rerep inconclusive, KB-3-1 cytotox inconclusive, MCF10A rereplic 18.4µM
O=C(CN1CCCN(S(=O)(=O)c2ccc(Br)cc2)CC1)Nc1cccc(C(F)(F)F)c1	KB-V1 cytotox inconclusive (no result: SW480 rerep, ELG1 repair inh, MCF10A rereplic)
Cc1ccc(NC(=O)N2CCN(c3nnc(C)c4c(C)n(-c5ccc(Cl)cc5)nc34)CC2)c(C)c1	none (no result: SW480 rerep, ELG1 repair inh, MCF10A rereplic)
CN1CCN(c2ccccc2NC(=O)Cn2ncc3c([nH]c4ccccc43)c2=O)CC1	SW480 rerep inconclusive
C=CCNC(=S)N/N=C/c1ccc(C(F)(F)F)cc1	ELG1 repair inh 4.6µM, KB-3-1 cytotox inconclusive
C=CCN(CC=C)C(=O)c1cc(Cl)ccc1[N+](=O)[O-]	none
Cc1ccc(-c2nn3c(=O)cc(CN4CCN(C(=O)c5ccc(C(C)(C)C)cc5)CC4)nc3s2)cc1	none (no result: SW480 rerep, ELG1 repair inh, MCF10A rereplic)
Cc1ccccc1NC(=O)COC(=O)c1ccc(S(C)(=O)=O)c([N+](=O)[O-])c1	SW480 rerep 7.31µM, ELG1 repair inh inconclusive, KB-3-1 cytotox 20.6µM!, MCF10A rereplic inconclusive
CCc1ccc2[nH]c3nc(SCc4nnc(-c5ccccc5)o4)nnc3c2c1	none
CCOc1ccc(CN2CCN(CC(O)Cn3c4ccccc4c4ccccc43)CC2)cc1 (stereo not given)	SW480 rerep inconclusive, KB-V1 cytotox inconclusive, MCF10A rereplic inconclusive
COc1ccc(/C=N/NC(=O)c2[nH]c(C)c(C(=O)N/N=C/c3ccc(OC)cc3)c2C)cc1	KB-V1 cytotox inconclusive, ELG1 repair inh 21µM, MCF10A rereplic inconclusive
CCn1c(SCC(N)=O)nnc1-c1cc2c(C)nn(-c3ccccc3)c2s1	KB-V1 cytotox 13µM, ELG1 repair inh inconclusive
CCOCCCn1c(C)nc2c(c1=O)c1nc3ccccc3nc1n2CCC1=CCCCC1	SW480 rerep inconclusive, KB-V1 cytotox 18µM, ELG1 repair inh inconclusive, KB-3-1 cytotox inconclusive, MCF10A rereplic inconclusive
Cc1ccc(OCCCCN2CCCCC2)cc1	none
O=C(NN1C(=O)/C(=C/c2cccs2)SC1=S)c1ccncc1	KB-V1 cytotox inconclusive, ELG1 repair inh 4.1µM
CC1CCCN(CCCOc2ccc(Cl)cc2Br)C1 (stereo not given)	KB-V1 cytotox 16µM, ELG1 repair inh inconclusive, KB-3-1 cytotox inconclusive, MCF10A rereplic inconclusive
COc1ccc(C(=O)Nc2ccc(S(=O)(=O)N3CCc4ccccc43)cc2)cc1	KB-V1 cytotox 2.59µM, KB-3-1 cytotox 2.91µM, MCF10A rereplic inconclusive (no result: ELG1 repair inh)
CCOC(=O)C1=CC[C@@H](c2ccccc2Cl)N(S(=O)(=O)c2ccc(C)cc2)[C@H]1C(=O)OCC	KB-V1 cytotox 16µM, KB-3-1 cytotox inconclusive
CC(C)Oc1ccc(C(=O)NN2C(=O)NC3(CCCCC3)C2=O)cc1	ELG1 repair inh inconclusive (no result: KB-V1 cytotox, KB-3-1 cytotox)
COc1ccc(CCNc2ncnc3c2oc2ccccc23)cc1OC	KB-V1 cytotox 2.6µM, ELG1 repair inh 16µM, KB-3-1 cytotox 9.2µM
CCOC(=O)c1ccc([N+](=O)[O-])c(CS(=O)(=O)c2ccc(Cl)cc2)c1	MCF10A rereplic 21µM
CCCCn1c(SCc2nc3ccccc3s2)nc2cc(S(N)(=O)=O)ccc21	SW480 rerep inconclusive, ELG1 repair inh 18µM
Cc1ccc(NS(=O)(=O)c2ccc3c(c2)NC(=O)CCS3)c(Br)c1	KB-V1 cytotox 23.1µM!, KB-3-1 cytotox inconclusive
CCN(CC)S(=O)(=O)c1ccc(C)c(NC(=O)Cn2cnc3cc([N+](=O)[O-])ccc3c2=O)c1	ELG1 repair inh 16µM
COc1ccc(OC)c(S(=O)(=O)N2CCCCC2C(=O)N2CCN(c3ccccn3)CC2)c1 (stereo not given)	SW480 rerep inconclusive, KB-V1 cytotox 9.2µM, ELG1 repair inh inconclusive
CCOc1ccc(C=Nc2ccc(/C=C/c3ccnc4ccccc34)cc2)cc1OCC	none (no result: SW480 rerep, ELG1 repair inh, MCF10A rereplic)
COc1ccccc1C(=O)Nc1ccccc1SC(=O)c1ccccc1OC	SW480 rerep inconclusive, ELG1 repair inh inconclusive, KB-3-1 cytotox inconclusive, MCF10A rereplic 20.6µM
C=CCn1c(SCC)nc2ccccc2c1=O	none (no result: SW480 rerep, ELG1 repair inh, MCF10A rereplic)
Cc1ccc(CN2CC(C(=O)N3CCN(S(=O)(=O)c4ccc(C)cc4C)CC3)CC2=O)cc1 (stereo not given)	KB-V1 cytotox 16µM, ELG1 repair inh inconclusive
COc1ccc(-c2ccc(N(C)C)cc2)cc1[C@H]1[C@@H]2C=CCC[C@@]2(C)C(=O)N1Cc1ccccc1	SW480 rerep inconclusive, KB-V1 cytotox inconclusive, ELG1 repair inh inconclusive, KB-3-1 cytotox 18µM
CCOC(=O)c1nnn2c1nc(Nc1cccc(C(F)(F)F)c1)c1ccccc12	SW480 rerep inconclusive, KB-3-1 cytotox inconclusive, MCF10A rereplic inconclusive
Cc1ccc(NCCCn2cnc3c(OCc4ccccc4)ncnc32)cc1C	none (no result: ELG1 repair inh)
Cc1cc(C)n2nc(SC(C)C(=O)NC3CCCCC3C)nc2n1 (stereo not given)	ELG1 repair inh inconclusive
CCn1c(=O)c(C(=O)Nc2ccccc2C)c(O)c2ccccc21	none
CCN(CC)S(=O)(=O)c1ccc2c(c1)N(CC(=O)N1CCN(c3ccc(OC)cc3)CC1)C(=O)CO2	none (no result: SW480 rerep, ELG1 repair inh, MCF10A rereplic)
Oc1c(Br)cc(/C=N/Nc2nncc3ccccc23)cc1Br	ELG1 repair inh inconclusive, MCF10A rereplic 20.6µM
CC(=O)Nc1ccc(-c2csc(NC(=O)C3CSC4(C)CCC(=O)N34)n2)cc1 (stereo not given)	ELG1 repair inh inconclusive
COC(=O)c1ccccc1NC(=O)c1nc(-c2ccc(C)cc2)n2c1CCCCC2	KB-V1 cytotox 15µM, KB-3-1 cytotox inconclusive (no result: SW480 rerep, ELG1 repair inh, MCF10A rereplic)
Cn1c(CSCc2ccccc2Cl)nnc1SCC(=O)Nc1nccs1	KB-V1 cytotox 20.6µM
CCCCc1c(-c2ccccc2OC)ncn1CCc1ccccc1OC	KB-V1 cytotox 8.2µM, KB-3-1 cytotox inconclusive (no result: SW480 rerep, ELG1 repair inh, MCF10A rereplic)
CCN(CC)C(=O)CSc1nc2c(sc(=S)n2-c2ccccc2)c(=O)[nH]1	KB-V1 cytotox inconclusive, MCF10A rereplic 0.65µM
CC1CCN=C(N)S1 (stereo not given)	none (no result: ELG1 repair inh)
